Measurements: PubChem BioAssay AID588852 (The Scripps Research Institute Molecular Screening Center, 2011)
Hit rate of the full screen: of about 360,000 compounds, about 4,600 (1.3%) were called active.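 How the source made its calls: active means percent inhibition above its own plate's cutoff, namely the mean of that plate's compound wells plus 3 SD; inactive means the rest.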 The full list was thinned out, with actives kept by preference.

The molecules below were run against Muscarinic acetylcholine receptor M1 (Homo sapiens) (UniProt P11229) (assay: CHRM1 blockers of acetylcholine calcium response – CHO-K1 cells, Fluo-8 calcium fluorescence, 1536-well, primary screen (AID 588852;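 further: peak over basal fluorescence ratio during 140 s after agonist addition; 0% = ACh EC80 plus DMSO and 100% = DMSO alone without agonist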)). Conditions: CHO-K1 hM1, Fluo-8 calcium fluorescence, ACh EC80 antagonist; at 3 µM; active compounds read high.
Chain of Muscarinic acetylcholine receptor M1 (Homo sapiens) (P11229 whole entry, looked up): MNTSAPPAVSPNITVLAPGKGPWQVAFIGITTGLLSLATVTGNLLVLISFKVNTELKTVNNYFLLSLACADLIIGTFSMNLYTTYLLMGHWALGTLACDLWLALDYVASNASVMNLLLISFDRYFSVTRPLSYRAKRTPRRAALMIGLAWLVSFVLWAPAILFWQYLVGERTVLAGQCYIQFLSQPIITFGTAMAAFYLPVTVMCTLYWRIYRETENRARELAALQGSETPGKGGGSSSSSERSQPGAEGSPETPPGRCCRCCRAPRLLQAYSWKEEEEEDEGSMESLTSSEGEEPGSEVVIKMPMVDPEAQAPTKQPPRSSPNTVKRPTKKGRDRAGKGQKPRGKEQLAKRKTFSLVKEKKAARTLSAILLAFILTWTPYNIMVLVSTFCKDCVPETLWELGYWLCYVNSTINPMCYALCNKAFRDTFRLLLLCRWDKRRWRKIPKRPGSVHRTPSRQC

Row | Structure (SMILES) | inhibition
1 | Cc1nc2c(OCc3cccc(Cl)c3)cccn2c1N(C)CC1CC1 | 68.1% (active)
2 | Cc1ccc(S(=O)(=O)N2CCC(C(=O)N[C@@H](C)C(=O)NCc3ccccc3)CC2)cc1 | 4.54% (inactive)
3 | O=C(CC[C@H]1O[C@@H](n2ccc(=O)[nH]c2=O)[C@H](O)[C@@H]1O)N[C@H](Cc1ccccc1)C(=O)NCCCN1CCCC1=O | -9.33% (inactive)
4 | C/C(=N\NC(=O)NC1CCCCC1)c1ccc(OC(F)F)cc1OC(F)F | 3.51% (inactive)
5 | CCCc1nc2ccccc2c(C(=O)OCc2nnc(-c3cc(OC)c(OC)c(OC)c3)o2)c1CC | 24.3% (active)
6 | COc1cccc(C(=O)OCC(=O)c2[nH]c(C)c(C(C)=O)c2C)c1 | 8.52% (inactive)
7 | COc1ccc(CN(C)C(=O)Cc2ccsc2)c(OC)c1OC | -4.83% (inactive)
8 | CCOC(=O)c1ccc(-c2ccc3ncnc(N(C)Cc4sccc4C)c3c2)o1 | -1.82% (inactive)
9 | CCN1C(=O)[C@@H]2[C@@H]3CN(S(=O)(=O)c4ccccc4C)[C@@H](c4ccc(Cl)cc4)[C@@H]3C(=O)C[C@@H]2C1=O | 4.67% (inactive)
10 | COc1cccc(CNC(C)C(=O)Nc2ccc(S(=O)(=O)N3CCCC3)cc2)c1 (stereo not drawn) | 39.5% (active)
11 | CCc1cc2c(SCC(=O)Nc3ncc(Cl)c(C)c3Cl)ncnc2s1 | 3.21% (inactive)
12 | CC(C)(C)OC(=O)N1CCN(C(=O)c2[nH]c(C(F)(F)F)nc2-c2ccccc2)CC1 | -33.3% (inactive)
13 | O=C(CS(=O)(=O)c1ccc(C(F)(F)F)cn1)NNC(=O)c1ccccc1 | 11.9% (inactive)
14 | CCOc1ccc(CN(Cc2ccco2)C(c2cccs2)c2nnnn2C(C)(C)C)cc1 (stereo not drawn) | 18.8% (inactive)
15 | Cc1csc2nc(COC(=O)c3cccc(N(C)C)c3)cc(=O)n12 | 6.38% (inactive)
16 | COc1cc(C(=O)NCc2cc3cc(Cl)ccc3n2C)cc(OC)c1OC | -19.2% (inactive)
17 | COc1cccc(OCc2cc(C(=O)N3CCN(C(=O)c4ccco4)CC3)no2)c1 | -3.65% (inactive)
18 | COc1cc(/C=N/Nc2ccc(C)cc2)cc(Br)c1O | 1.92% (inactive)
19 | CCOC(=O)C1CCN(Cc2ccc(-c3ccccc3)cc2)CC1 | 25.5% (inactive)
20 | CNS(=O)(=O)c1cnccc1N1CCN(c2cccc(C)c2)CC1 | -21.3% (inactive)
21 | O=C(CNC(=O)c1ccccc1Br)NCCSc1ccc(Br)cc1 | -10.6% (inactive)
22 | CC1CN(S(=O)(=O)c2ccc(C(=O)NN3CCN(C)CC3)cc2)CC(C)O1 (stereo not drawn) | 9.23% (inactive)

Row | Structure (SMILES) | inhibition
23 | Cc1nc2ccc(C(=O)N(C)CC3CCCN(CCc4ccc(Cl)cc4)C3)cc2[nH]1 (stereo not drawn) | 17.1% (inactive)
24 | C[C@@H]1CN([C@H](C)CO)C(=O)c2cc(Br)cnc2O[C@@H]1CN(C)Cc1cncnc1 | -11.6% (inactive)
25 | Cc1cc(=O)oc2cc(OCC3CC(c4ccccc4Cl)=NO3)ccc12 (stereo not drawn) | -6.21% (inactive)
26 | Cc1ccc(-n2ncc3c2CCCC3NC(=O)c2cnccn2)cc1C (stereo not drawn) | -17.9% (inactive)
27 | CCn1c(CNC(=O)c2cc(OC)c(OC)c(OC)c2)cc2cc(C)ccc21 | 47.9% (active)
28 | COc1ccc(-c2cc3c(c4c2ccn4C)C2CCC3C2)cn1 (stereo not drawn) | 3.78% (inactive)
29 | Cc1ccc(-c2c3c(=O)n(C)c(=O)n(C)c3cn2-c2ccccc2O)cc1 | 7.07% (inactive)
30 | O=C(Nc1ccc(S(=O)(=O)N2CCCCC2)cc1)C1CCN(C(=O)c2ccc(F)cc2)CC1 | 9.2% (inactive)
31 | COc1cc(C=C(OC(C)=O)c2ccc3c(c2)OCO3)cc(OC)c1OC | 17.2% (inactive)
32 | O=C(NCc1ccccc1CN1CCCC1)C1CCN(S(=O)(=O)c2ccc(Cl)cc2)CC1 | 35.7% (active)
33 | CC(C)C[C@H](NC(=O)[C@@H]1O[C@H]1C(=O)O)C(=O)NCCCCN=C(N)N | -28.2% (inactive)
34 | CN(CC(=O)Nc1ccc(Cl)c(C(F)(F)F)c1)C(=O)CCC(=O)c1ccccc1 | 10.7% (inactive)
35 | CCN(CC)CCNC(=O)c1ccc(NC(=O)c2cc(-c3ccncc3)nc3ccccc23)cc1 | 45.5% (active)
36 | C[C@H]1CN([C@@H](C)CO)S(=O)(=O)c2ccc(Br)cc2O[C@H]1CN(C)C(=O)c1cnccn1 | -4.86% (inactive)
37 | O=C(NCCN1CCOCC1)c1ccc2c(c1)N(Cc1cccc(Cl)c1)C(=O)c1ccccc1S2(=O)=O | -3.27% (inactive)
38 | CCOc1ccc(OCc2ccc(C(=O)N(C)c3ccccc3)o2)cc1 | -7.87% (inactive)
39 | COc1ccccc1N1CCN(CC(=O)NCCc2ccc(S(N)(=O)=O)cc2)CC1 | 4.39% (inactive)
40 | CCNC(=O)C1(C)CCCN(C(=O)c2c(C)noc2C)C1 (stereo not drawn) | -8.22% (inactive)
41 | CC(C)Cc1ccc(-c2cc3nc(NCc4cccc(Cl)c4)ccn3n2)cc1 | -8.68% (inactive)
42 | CC(=O)c1cccc(NC(=S)N2CCN(S(C)(=O)=O)CC2)c1 | -7.9% (inactive)
43 | c1ccc(-c2ccccc2OCCN2CCCCC2)cc1 | 33.7% (active)
44 | COc1ccc(CCNC(=O)CCNS(=O)(=O)c2cc(Br)cnc2N)cc1OC | -19.1% (inactive)

Row | Structure (SMILES) | inhibition
45 | Cc1occc(=O)c1OCc1ccc(F)cc1 | -6.78% (inactive)
46 | CCOC(=O)[C@H]1[C@H]2COc3ccc(Br)cc3[C@@H]2N2C(=O)CN(C)C(=O)[C@@]12C | -4.45% (inactive)
47 | CC[C@@H](C)[C@@H]1CN([C@@H](C)CN2CCC[C@H]2CN2C(N)=NC[C@H]2C(C)C)C(=N)N1CCc1ccc(Cl)c(Cl)c1 | 16.5% (inactive)
48 | COc1ccc(-n2c(=O)[nH]c3cc(C(=O)NCCc4ccc(OC)c(OC)c4)ccc3c2=O)c(OC)c1 | -8.11% (inactive)
49 | CC(C)CN(C(=O)c1ccc2c(c1)OCO2)C1CCS(=O)(=O)C1 (stereo not drawn) | 6.67% (inactive)
50 | CC(=O)NS(=O)(=O)c1ccc2c(c1)Cc1cc(S(=O)(=O)NC(C)=O)ccc1-2 | -13.4% (inactive)
51 | O=S(=O)(c1cccs1)N1CCN(CCOc2ccccc2)CC1 | -13.2% (inactive)
52 | Cc1cc(OCC(=O)NC2CCN(C)CC2)ccc1[N+](=O)[O-] | -1.71% (inactive)
53 | COc1ccc(-c2[nH]ncc2CN(C)Cc2cccnc2)c(F)c1 | -0.76% (inactive)
54 | Cc1nc2c(OCc3ccc(Cl)cc3)cccn2c1N(C)Cc1cccs1 | 38.4% (active)
55 | Fc1ccc2[nH]c3c(N4CCSCC4)ncnc3c2c1 | 41.1% (active)
56 | CC#CC[N+](C)(C)CCCCCC | -12.7% (inactive)
57 | CN(C)C(=O)N1CCNCC1 | -11.2% (inactive)
58 | COc1ccc(S(=O)(=O)NCCCCOc2ccc(Cl)cc2)cc1 | 32.6% (active)
59 | Cc1cccc(NC(=S)N2CCC(c3nc4ccccc4s3)CC2)c1 | 6.88% (inactive)
60 | CCOC(=O)c1ccc(N2C(=O)CC(N3CCC(C(=O)OCC)CC3)C2=O)cc1 (stereo not drawn) | 2.05% (inactive)
61 | CC(C)(C)NC(=O)COc1ccc(CNc2ccc3[nH]c(=O)[nH]c3c2)cc1 | -1.62% (inactive)
62 | NC(c1csc(NC(=O)Nc2cccc(C(F)(F)F)c2)n1)C1CCCCC1 (stereo not drawn) | 2.03% (inactive)
63 | Cc1ccccc1C(OCCN(C)C)C1CCCCC1 (stereo not drawn) | 99.8% (active)
64 | CCN(CC)S(=O)(=O)c1ccc(N(C)CCc2ccc(OC)c(OC)c2)nc1 | -0.86% (inactive)
65 | O=C(CCNc1n[nH]c(=O)[nH]c1=O)N/N=C\c1ccc(Br)cc1 | -20% (inactive)
66 | COc1ccccc1NC(=S)NC(=O)C(C)C | -7.13% (inactive)

Row | Structure (SMILES) | inhibition
67 | CCN1CCC2(CC1)N=C(c1ccc(F)cc1)C(=S)N2C(=O)c1ccc(C)cc1 | 90.6% (active)
68 | CCCNC(=O)C1(C)CCN(Cc2csc(-c3ccc(Cl)cc3)n2)C1 (stereo not drawn) | 15.8% (inactive)
69 | CCN1CCN(CCCCOc2ccccc2F)CC1 | -2.84% (inactive)
70 | COc1ccccc1CNC(=O)c1ccc(Cl)c(S(=O)(=O)N2CCCC2)c1 | -5.01% (inactive)
71 | CCN1C(=O)C(C(=O)NC(C)c2ccccc2)C2CC1(C)Oc1ccccc12 (stereo not drawn) | -3.28% (inactive)
72 | COc1ccccc1-n1c(SCC(=O)Nc2cccc(C(=O)O)c2)nnc1-c1ccccc1O | -23.3% (inactive)
73 | CCOC(=O)c1[nH]c2ccc(C)cc2c1N=C(C)N(C)C | 33.5% (active)
74 | OC[C@@H]1CN(Cc2ccc(F)cc2)C[C@H](n2cnc3c(NC4CCCC4)ncnc32)O1 | -0.24% (inactive)
75 | CC(CCc1ccc(O)cc1)NCc1ccc(Cl)cc1Cl (stereo not drawn) | 30.2% (active)
76 | C[C@@H](C(=O)Nc1ccc2ccccc2c1)[C@@H]1C[C@@]1(C)[C@@H](NC(=O)c1cccnc1)c1ccccc1 | -3.75% (inactive)
77 | O=C(Cc1ccc(Cl)cc1)NC(=S)Nc1ccccc1O | 64.7% (active)
78 | Cc1ccc(SCC(=O)N2CCN(c3ccc(F)cc3)CC2)cc1 | 1.11% (inactive)
79 | O=C(Oc1ccc(-c2nnco2)cc1)c1ccc(F)c(S(=O)(=O)N2CCOCC2)c1 | 38.5% (active)
80 | COc1cc(CC(=O)Nc2nc(-c3ccc(F)c(F)c3)cs2)cc(OC)c1OC | 32.3% (active)
81 | CCn1c(C(C)C)n[nH]c1=S | -7.45% (inactive)
82 | O=C(c1ccc(-n2cnnn2)cc1)N1CCN(C(c2ccccc2)c2ccccc2)CC1 | 78.5% (active)
83 | COc1ccc(-c2cc(NC(C)=O)c3ncc(-c4cc(OC)c(OC)c(OC)c4)n3c2)cn1 | -10.3% (inactive)
84 | CCOC(=O)c1nnn(CC(=O)Nc2cccc(F)c2)c1C(=O)OCC | -2.12% (inactive)
85 | Cc1cccc(NS(=O)(=O)c2ccc(C)c(C(=O)NCC(c3ccccc3)N(C)C)c2)c1 (stereo not drawn) | -6.04% (inactive)
86 | CCN(CC)CCn1c2c(c(SCC(=O)Nc3ccc(C(C)C)cc3)nc1=O)CCC2 | 7.72% (inactive)
87 | COC(=O)C1=C(C)NC2=C(C(=O)c3ccccc32)C1c1ccc(-c2ccc(C(=O)O)cc2)o1 (stereo not drawn) | 32.9% (active)
88 | CCC1=Nc2cc(C(=O)NCCCN3CCOCC3)ccc2Sc2ccc(Br)cc21 | 1.43% (inactive)
